Measured values: PMC11024108

Biological target: 10 kDa heat shock protein, mitochondrial (UniProt P61604)
Assay: cross-link between two proteins; cross-linking mass spectrometry

Sequence of 10 kDa heat shock protein, mitochondrial (P61604 whole entry): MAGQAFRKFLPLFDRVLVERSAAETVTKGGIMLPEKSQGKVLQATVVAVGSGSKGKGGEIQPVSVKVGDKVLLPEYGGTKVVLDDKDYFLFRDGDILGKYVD

Listed as a hit, yes:
Aspartate aminotransferase, mitochondrial, P00505
ATP synthase F(1) complex subunit alpha, mitochondrial, P25705
NADPH:adrenodoxin oxidoreductase, mitochondrial, P22570
Stress-70 protein, mitochondrial, P38646

Biological target: Malate dehydrogenase, mitochondrial (UniProt P40926)
Assay: as above

Listed as a hit, yes:
Aspartate aminotransferase, mitochondrial, P00505
Pyruvate dehydrogenase E1 component subunit alpha, somatic form, mitochondrial, P08559
ATP synthase F(1) complex subunit alpha, mitochondrial, P25705
NADPH:adrenodoxin oxidoreductase, mitochondrial, P22570
Stress-70 protein, mitochondrial, P38646
ADP/ATP translocase 2, P05141
Citrate synthase, mitochondrial, O75390
